TLR4 MyD88 comp: inhibitors of human TLR4-MyD88 binding; HeLa CL3-4 TLR4/MyD88 BLA complementation, FRET ratio; AID 861; 200,000 tested, 0.18% active; O00206+Q99836; inhibition, % at 8.4 µM; in the data active = inhibition above about 25%;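 note: 0% = vehicle and 100% = reference inhibitor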
NOD2-RIPK2 inh: blocks binding of human NOD2 to RIPK2. inhibition, % at 4.98 µM. 360,000 tested, 0.38% active. AID 624267. CHO BLA complementation NOD2-RIPK2, CCF4 ratio; in the data active = inhibition above about 21%;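 note: 0% = vehicle only and 100% = reference blocker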
ANO1 activ: activates or potentiates the mouse TMEM16A chloride channel. 340,000 tested, 0.3% active. HEK293 TMEM16A/YFP-H148Q/I152L, iodide quench fluorescence; hits give low values. B-score at 10 µM;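 active = fluorescence-ratio B-score plate-corrected deviation score at least 3 library SD below zero, with starting fluorescence score within 5 deviations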;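 note: channel opened by trigger with iodide after compound preincubation; score built on the fluorescence ratio of max minus min over baseline; more negative score means more quench and so TMEM16A activation or potentiation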
TLR9-MyD88 block: blocks human TLR9 binding to MyD88; Q9NR96+Q99836; CHO BLA complementation TLR9-MyD88, CCF4 FRET ratio; inhibition, % at 4.98 µM; 340,000 tested, 0.21% active; AID 504734;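 active = inhibition above the mean over all tested compounds plus 3 SD, cut at about 21% in these data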;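 note: 0% = DMSO only wells and 100% = clavulanate BLA inhibitor control wells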
GRK2 aptamer HTS: inhibitors of human GRK2 displacing RNA aptamer; P25098; bead flow cytometry, FAM-aptamer displacement from GRK2; inhibition of aptamer binding, % at 10 µM; 330,000 tested, 0.59% active; AID 488847;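 active = inhibition of aptamer binding above 40%, roughly 3 SD of noise, on plates passing a quality check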;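 note: median bead fluorescence of bound FAM aptamer so fluorescent compounds give negative values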
TMEM16A inh: blocks the mouse calcium-activated chloride channel TMEM16A; 310,000 tested, 1.2% active; HEK293 TMEM16A/YFP iodide influx fluorescence, ionomycin; Q8BHY3; normalized B-score (activity score, 25-100; higher = stronger inhibition) at 10 µM;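 active = ratio plate-corrected score three or more library SD toward inhibition, starting fluorescence score within five deviations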;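 note: score derived from kinetic fluorescence span divided by baseline fluorescence per well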
TMEM16A reconf: reconfirmed blocker of mouse TMEM16A calcium-activated chloride channel | shares compounds with TMEM16A inh | HEK293 TMEM16A/YFP-H148Q, iodide quench fluorescence; ionomycin added to raise cell calcium | inhibition, % at 10 µM | 2,300 tested, 39% active;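 active = mean duplicate percent inhibition, scaled so buffer wells are 0 and the reference blocker 100, over three buffer SD above buffer mean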
TMEM16A Ca cntr: counter-screen for TMEM16A inhibitors: effect on calcium mobilization; calcium response (% of ionomycin), % at 10 µM; shares compounds with TMEM16A inh; AID 652231; 2,300 tested, 2% active; TMEM16A/YFP HEK293, Fluo4 calcium mobilization;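 active = duplicate-averaged calcium signal over 20% of the ionomycin maximum, relative to buffer baseline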;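 note: each well's signal is peak minus trough fluorescence divided by its pre-addition baseline; 0% = buffer wells and 100% = ionomycin wells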
Parental YFP cnt: counter-screen for TMEM16A inhibitors: effect in parental YFP-HEK293 cells; shares compounds with TMEM16A inh; iodide YFP quench, ionomycin; YFP ratio F(max-min)/F0 at 10 µM; 2,300 tested, under 10 active; AID 652233;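 active = yellow fluorescent protein signal ratio exceeding the buffer control mean by over 5 SD of those controls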;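 note: ratio is mean of duplicate wells from kinetic YFP trace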
ClC-1 inh: selectivity of TMEM16A inhibitors: inhibition of rat ClC-1 chloride channel; CHO ClC-1-YFP, iodide influx fluorescence quench; iodide control reads 0, buffer control 100; ratio percent, % at 10 µM; AID 652236; 2,300 tested, under 10 active; shares compounds with TMEM16A inh;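 active = duplicate-mean ratio percent above the mean of iodide-only control wells, which defines zero, plus 5 of their SD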;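 note: higher percent means stronger block of ClC-1 iodide influx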
The depositor's hits bear a star; i = inactive; nt = no result given. Compounds with a hit are over-represented: about 2.2% of the library has one in this group of screens.

SMILES | TLR4 MyD88 comp | NOD2-RIPK2 inh | ANO1 activ | TLR9-MyD88 block | GRK2 aptamer HTS | TMEM16A inh | TMEM16A reconf | TMEM16A Ca cntr | Parental YFP cnt | ClC-1 inh
COc1ccc(CN2CCc3c([nH]c4ccccc34)C2)cc1Br | nt | 4 | i | 13 | 0 | 100* | i | i | -1 | -4
COc1cccc(-c2cc3onc(-c4ccccc4)c3c(=O)n2C)c1 | nt | -5 | i | -3 | 5 | 25* | i | i | -0.91 | -19
COc1ccccc1-c1noc2ncnc(Nc3cccc(C)c3C)c12 | nt | 2 | i | 2 | 2 | i | nt | nt | nt | nt
COc1c(CC=C(C)C)cc(C2CC(=O)c3c(O)cc(O)cc3O2)cc1CC=C(C)C (centres undefined) | nt | -6 | i | -2 | 0 | i | nt | nt | nt | nt
O=C(Nc1ccc2c(c1)OCCO2)c1[nH]c(C(F)(F)F)nc1-c1ccccc1 | nt | 9 | nt | nt | nt | nt | nt | nt | nt | nt
Cc1ccc(S(=O)(=O)N2CCC(=O)N(C(COCc3cccc(C(F)(F)F)c3)C(C)C)CC2)cc1 (centres undefined) | -6 | 5 | i | -9 | nt | i | nt | nt | nt | nt
O=C(NC(Cc1ccccc1)c1ccc2c(c1)OCCCO2)c1ccc(F)cc1 (centres undefined) | -9 | -5 | i | -5 | 3 | 25* | i | i | -1 | -2
Cn1c(=O)c2c(nc(NCCCO)n2C/C=C/c2ccccc2)n(C)c1=O | -20 | 0 | i | -1 | 0 | 100* | i | i | -1.1 | -6
COc1ccc(C)cc1NC(=O)CSc1nnc(-c2ccc(Br)cc2)o1 | -4 | 4 | i | 2 | 0 | 100* | i | i | -0.92 | -24
Brc1cccc(C=Nc2cccc3ncccc23)c1 | nt | 13 | i | 2 | 1 | i | nt | nt | nt | nt
COc1ccc(NC(=S)NCc2ccc(S(N)(=O)=O)cc2)cc1OC | 6 | 3 | i | -11 | 0 | i | nt | nt | nt | nt
O=C(CSc1nnc(Nc2ccccc2)s1)Nc1ccc(S(=O)(=O)N2CCOCC2)cc1 | 2 | 5 | i | -3 | 2 | 25* | i | i | -1 | -9
CN1C(C(=O)Nc2ccc(C(=O)O)cc2)=C(O)c2ccccc2S1(=O)=O | nt | -11 | i | -2 | 0 | nt | nt | nt | nt | nt
N#CC1(Cc2ccc(Cl)cc2)c2ccccc2C=CN1C(=O)c1ccccc1 (centres undefined) | -2 | 3 | i | 6 | 0 | 25* | i | i | -0.98 | -6
CC1(C(=O)Nc2cccc3ccccc23)CCN1C(=O)Cc1ccc(Cl)cc1Cl (centres undefined) | nt | -14 | nt | nt | nt | nt | nt | nt | nt | nt
N/C(=N\OS(=O)(=O)c1ccc2ccccc2c1)c1ccncc1 | 19 | -6 | i | -9 | 0 | i | nt | nt | nt | nt
CCCCCCNc1cc2n(c(=O)n1)CCc1cc(OC)c(OC)cc1-2 | 9 | 10 | i | -12 | 0 | i | i | i | -1 | -12
Cn1c(SCC(=O)Nc2ccc3c(c2)n(C)c(=O)n3C)nnc1-c1ccncc1 | nt | -9 | i | -2 | 0 | i | i | i | -1.2 | -2
O=S(=O)(c1ccccc1Cl)N1CCCC1c1nc(-c2ccccc2Cl)no1 (centres undefined) | -10 | -4 | i | 2 | 4 | 100* | 18%* | i | -1.1 | -14
C/C(=N\NC(=S)NCc1ccccc1)c1ccc(Br)cc1 | 1 | -1 | i | -2 | 1 | i | nt | nt | nt | nt
O=C(O)CN(c1ccccc1F)S(=O)(=O)c1ccccc1 | 10 | -5 | i | 0 | 0 | i | i | i | -1 | -8

Bioassay records deposited in PubChem by several laboratories.
